In PubChem BioAssay (EPA / NIEHS):
“And” between values parts separate entries of the source, which are not always exact repeats. Equal values may be shown once. Results filed as inconclusive are left out. The source made the active and inactive calls. Rule for the calls: active = hit-call score of the fitted dose curve at least 0.9, where 1 is the maximum; inconclusive = response in the unintended direction; inactive = score below 0.9.

Target: Luciferin 4-monooxygenase (Photinus pyralis) (UniProt P08659)
Sequence (P08659 whole entry, looked up): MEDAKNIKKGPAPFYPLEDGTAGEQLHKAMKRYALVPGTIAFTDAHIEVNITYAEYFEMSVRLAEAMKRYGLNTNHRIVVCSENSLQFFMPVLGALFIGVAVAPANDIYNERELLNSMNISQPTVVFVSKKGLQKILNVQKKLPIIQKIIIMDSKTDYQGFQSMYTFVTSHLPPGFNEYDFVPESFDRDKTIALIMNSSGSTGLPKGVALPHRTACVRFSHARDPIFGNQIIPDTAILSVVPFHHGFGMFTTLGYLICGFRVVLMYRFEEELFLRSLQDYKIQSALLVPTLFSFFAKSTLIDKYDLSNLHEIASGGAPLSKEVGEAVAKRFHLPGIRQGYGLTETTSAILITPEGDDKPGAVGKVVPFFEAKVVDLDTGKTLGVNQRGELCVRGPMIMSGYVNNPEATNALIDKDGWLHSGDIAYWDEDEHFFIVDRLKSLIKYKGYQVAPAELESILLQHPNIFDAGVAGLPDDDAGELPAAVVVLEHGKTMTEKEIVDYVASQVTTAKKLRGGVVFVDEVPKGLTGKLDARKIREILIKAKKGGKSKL
Assay: CCTE_Simmons_QuantiLum_inhib_2: CCTE's Firefly Luciferase Inhibition Assay, Simmons Lab (AID 2283767);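 for AC50: potency for inhibitors that lower luciferase luminescence relative to DMSO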
Summary of the method: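 Luminescence loss relative to DMSO vehicle defines inhibition; detection reagent containing 150 uM D-luciferin and 147 uM dATP (final, pH 7.8) is injected immediately before each read. Enzyme is preincubated with an 8-point titration (5 nM–87.5 uM final) for 30 min at 37C.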

Row | Structure (SMILES) | outcome | AC50
1 | CCCCCCCCc1ccc(O)cc1 | inactive | 
2 | CC(C)(c1ccccc1)c1ccc(O)c(C(C)(C)c2ccccc2)c1 | inactive | 
3 | CC(C)c1cccc(C(C)C)c1O | inactive | 
4 | Cc1ccccc1N | inactive | 
5 | COP(=S)(OC)Oc1ccc(Sc2ccc(OP(=S)(OC)OC)cc2)cc1 |  | 53.8 µM (active)
6 | Cc1ccc(N)cc1Cl | inactive | 
7 | Oc1cccc2cccnc12 | inactive | 
8 | OCc1ccco1 | inactive | 
9 | Clc1ccc(COC(Cn2ccnc2)c2ccc(Cl)cc2Cl)cc1 (stereo not given) | inactive | 
10 | CCC(C)(C)c1ccc(O)c(C(C)(C)CC)c1 | inactive | 
11 | CC1(C)Cc2cccc(O)c2O1 | inactive | 
12 | Cc1ccc2ccccc2c1C | inactive | 
13 | CCOC(=O)Nc1cccc(OC(=O)Nc2ccccc2)c1 |  | 29.1 µM (active)
14 | O=C(O)C(F)(F)C(F)(F)C(F)(F)C(F)(F)C(F)(F)C(F)(F)F | inactive | 
15 | CCCCCCCCSC(=O)Oc1cc(Cl)nnc1-c1ccccc1 |  | 81.7 µM (active)
16 | CC(C)(C)CC(C)(C)c1ccc(O)cc1 | inactive | 

System: not listed separately
Assay: ACEA_AR_agonist_AUC_viability: ACEA Biosciences xCELLigence Real-Time Cell Analysis on Androgen Receptor Agonism for Viability (AID 2283775);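 for AC50: viability read 80 hours after compound addition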
Summary of the method: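 Real-time impedance tracking of 22Rv1 growth, readings every 5 min for 5 h then hourly; area-under-curve viability endpoint at 80 hours, relative to DMSO. Compounds at eight concentrations, 1:4 steps, top 100 uM, n = 2.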

Row | Structure (SMILES) | AC50 | outcome
17 | CCCCCCCCc1ccc(O)cc1 | 29.8 µM (active) | 
18 | CC(C)c1cccc(C(C)C)c1O |  | inactive
19 | CC(C)C1CCC(Cc2ccc(Cl)cc2)C1(O)Cn1cncn1 (stereo not given) |  | inactive
20 | Cc1ccccc1N |  | inactive
21 | O=C/C=C/c1ccccc1 |  | inactive
22 | CCC[CH2][Sn]([Cl])([Cl])[Cl] |  | inactive
23 | O=c1[nH]c(=O)[nH]c(=O)[nH]1 |  | inactive
24 | CC(C)(OO)c1ccccc1 |  | inactive
25 | Cc1ccc(N)cc1Cl |  | inactive
26 | Oc1cccc2cccnc12 | 22.3 µM (active) and 6.75 µM (active) | 
27 | BrCCBr |  | inactive
28 | OCc1ccco1 |  | inactive
29 | CCCCOCCOC(C)=O |  | inactive
30 | CC(C#N)CCC#N (stereo not given) |  | inactive
31 | O=C(NCO)NCO |  | inactive
32 | O=C1C(Cl)=C(Cl)C(=O)c2ccccc21 |  | inactive
33 | CC1(C)Cc2cccc(O)c2O1 |  | inactive
34 | Cl/C=C\C[N+]12CN3CN(CN(C3)C1)C2 |  | inactive
35 | O=C(O)C(F)(F)C(F)(F)C(F)(F)C(F)(F)C(F)(F)C(F)(F)F |  | inactive
36 | CC(C)OC(=O)Nc1ccccc1 |  | inactive
37 | COc1cc(OC)nc(NC(=O)NS(=O)(=O)c2ncccc2C(=O)N(C)C)n1 | 1.74 µM (active) | 
38 | CC(C)(C)CC(C)(C)c1ccc(O)cc1 | 10.4 µM (active) | 
39 | C=C(C)C#N |  | inactive
40 | N#CN=C(N)N |  | inactive
